# High-throughput results deposited in PubChem by National Center for Advancing Translational Sciences (NCATS).
# Lassa entry inh = blocks Lassa virus binding to or entry into cells; 300,000 compounds, 1.2% hits; Lassa virus pseudotype entry inhibition, cell reporter; Potency, µM (top dose mostly 37.9 µM), for inactives: at the highest dose activity change, negative = inhibition, most hits filed as inhibitors; calls by dose curve; tested in HEK293 cells; further: nearly all actives have a fitted effect of over 50% in size
# MARV entry inh = inhibitors of Marburg virus binding or cell entry; 300,000 compounds, 1.8% hits; Potency, µM (series often up to 37.8 µM), without a hit: top-dose activity change, negative = inhibition, most hits filed as inhibitors; Marburg virus pseudotyped entry inhibition, cell reporter; AID 540276; calls by dose curve; tested in HEK293 cells
# FMDV antiviral = antivirals against foot and mouth disease virus | FMDV antiviral cell-based qHTS | Potency, µM (highest dose often 57.9 µM), for the others: top-dose activity change, negative = inhibition, actives largely listed as inhibitors | 410,000 compounds, 1.2% hits | AID 1159524; calls by dose curve; tested in HEK293T cells; further: read-out not given here; nearly all actives have a fitted effect of over 45% in size
# HCV inh = blocks hepatitis C virus; Potency, µM (highest dose often 41.8 µM), for inactives: at the top dose activity change, negative = inhibition, usual class: inhibitors; Huh7.5.1 HCVcc-Cre infection, luciferase reporter, 44 h; AID 651820; 340,000 compounds, 3.4% hits; active means well fitted inhibition curve with a large enough effect; inconclusive means small, poorly fitted or top-dose-only effect, or another doubt; inactive means no such curve, though single readings can be large or run the other way
#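 After 44 h co-culture of compound, cells and HCVcc-Cre (~0.5 moi), substrate is added for 15 min at room temperature and luciferase measured over 15 sec. Cells were seeded at 1,000/well and pre-cultured 4 h.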
# Vaccinia mCherry = inhibitors of vaccinia virus infection (mCherry reporter signal); Vaccinia virus mCherry reporter infection, fluorescence; Potency, µM (highest dose often 36.5 µM), without a hit: top-dose activity change, negative = inhibition, most hits filed as inhibitors; 310,000 compounds, 0.63% hits; calls by dose curve; tested in A549 cells; further: nearly all actives have a fitted effect of over 35% in size
# VACV Venus inh = inhibitors of vaccinia virus (Venus reporter) | Vaccinia virus Venus reporter expression, fluorescence | Potency, µM (top dose mostly 36.5 µM), for the others: at the top dose activity change, negative = inhibition, hits mostly inhibitors | 330,000 compounds, 0.46% hits; calls by dose curve; tested in A549 cells; further: nearly all actives have a fitted effect of over 30% in size
# * = called active by the depositor; i = inactive; ? = inconclusive; nt = not tested or not shown; ! = not confirmed by another sample; [ ] = another dose, or the depositor's remark. In the library only some 5.3% were active in any assay of this set; here they are far more common. On the % scale 0 is the no-effect control and ±100 the full control effect; potency means the concentration at half of the fitted maximal effect.
SMILES,Lassa entry inh,MARV entry inh,FMDV antiviral,HCV inh,Vaccinia mCherry,VACV Venus inh
O=C(NC1CCCCC1NC(=O)c1ccco1)c1ccco1 (centres undefined),3%,-6%,-15%,20%,-8%[1.46 µM],-11%
CC(C)(C)C(=O)Nc1ccc(-c2nc3ccccc3c(=O)o2)cc1,?,?,4.5µM*,12%,-3%,-18%
COC(=O)[C@@H]1Cc2c([nH]c3ccccc23)C(C)(C)N1C(=O)CCl,7.9µM*,7.1µM*,?,1µM*,?,?
CCOC(=O)/C(=C\c1ccc(N2CCC(c3ccccc3)=N2)cc1)C(C)=O,7.9µM*,2.8µM*,14%,-9%,-10%,1%
Cc1cccc(/C=C\c2nc3ccccc3c(=O)[nH]2)c1,?,?,9%,-20%,?,-18%
COc1ccccc1N1CCN(C(=O)c2ccc3c(c2)CCN3S(=O)(=O)c2ccccc2)CC1,-27%[46.1 µM],?,?,13µM*,-22%,-10%
CCC(C)NC(=S)Nc1ccc2nc(N3CCOCC3)cc(C)c2c1 (centres undefined),nt,nt,3%,11µM*,nt,nt
Cc1[nH]n(-c2ccccc2)c(=O)c1C=Nc1cccc2cccnc12,?,8.9µM*,-23%,3.5µM*,13µM*,?
Cc1cc([N+](=O)[O-])ccc1NCc1ccc2c(c1)OCCO2,26%,6%,8%,10µM*,-18%,-12%
COc1ccccc1/C=C/C=N/n1c(-c2ccc(F)cc2)n[nH]c1=S,?,?,19%,0%,i,0%
Nc1cc(S(=O)(=O)N2CCCCC2)ccc1Oc1ccc(Cl)cc1,-26%,?,?,?,nt,nt
CC(=O)/C(C#N)=C1\NC(=O)[C@@H](Cc2ccccc2)S1,nt,2.5µM*,nt,nt,nt,nt
CC1CN(CCC(=O)N2CCCC(C(=O)c3nccn3C)C2)Cc2cc(Cl)ccc2O1 (centres undefined),nt,nt,-9%,nt,-17%,-6%
Cc1ccc2c(c1)[C@@H]1CN(C)CC[C@@H]1N2C(=O)Nc1cccc(C(F)(F)F)c1,-7%,?,-13%,10µM*,nt,nt
O=C1[C@@H](Oc2ccccc2)[C@@H](c2cccnc2)N1c1ccccc1,nt,nt,-13%,35µM*,i,-21%
CCCC(=O)NC(c1ccccc1)c1c(O)ccc2ccccc12 (centres undefined),nt,nt,-18%,?,nt,nt
Cc1cc(-c2nc3ccccc3o2)c2ccccc2n1,6%,-16%,-7%,14µM*,nt,nt
C=CCOC(=O)C1=C(C)N(CC)C(=O)NC1c1ccccc1 (centres undefined),nt,-5%[14.2 µM],nt,nt,nt,nt
COC(=O)[C@@H]1CC[C@H](C)[C@@H](c2ccc(C)cc2)N1C(=O)c1ccc(C=NO[C@H](C)c2cn([C@@H]3COC[C@@H]3O)nn2)cc1,-17%[14.3 µM],4%[14.2 µM],nt,nt,nt,nt
O=c1[nH]c(=O)n(Cc2ccco2)c2c1C(C(F)(F)F)(C(F)(F)F)N=C(c1ccc(F)cc1)N2,?,?,4.5µM*,?,nt,nt
CC(=O)NC(c1ccc(Cl)cc1Cl)c1ccc2cccnc2c1O (centres undefined),nt,nt,0%,5.6µM*,nt,nt
COc1cccc(-c2nc(N3CCCCC3C)c3ccccc3n2)c1O (centres undefined),18%,?,-27%,8.9µM*,-19%,-23%
CN(C(=O)c1ccco1)c1nc(CC(=O)Nc2ccccc2)cs1,25%,18µM*,4%,-19%,nt,-12%
Cc1cc(C)cc(NC(=O)N2CCC(CN3CCc4ccccc4C3)CC2)c1,-2%[46.1 µM],nt,-15%,nt,i,-4%
Nc1ccc(C(=O)OCC2=NC3C=c4ccccc4=CC3=N2)cc1 (centres undefined),nt,1.6µM*,nt,nt,nt,nt
SMILES,Lassa entry inh,MARV entry inh,FMDV antiviral,HCV inh,Vaccinia mCherry,VACV Venus inh
O=c1c2ccccc2nc(SCc2cn3ccsc3n2)n1-c1ccc(F)cc1,11µM*,?,?,-6%,nt,?
CCCN1CCc2cccc3c2[C@H]1Cc1ccc(O)c(O)c1-3,?,?,-21%,?,-1%,-9%
COc1ccc(-c2cnc3c(NC=O)cc(-c4cccc(NS(C)(=O)=O)c4)cn23)cc1OC,nt,nt,-22%,nt,6.3µM*,8.9µM*
CCN1CCOC(=O)C1CC(=O)Nc1cc(C)cc(C)c1 (centres undefined),-2%[46.1 µM],-7%[46.1 µM],7%,nt,4%,-6%
CCCC(=O)NC(c1ccc(Cl)cc1)c1ccc2cccnc2c1O (centres undefined),4µM*,3.5µM*,-9%,1.8µM*,?,?
CN1CCN(c2nc(-c3ccccc3O)nc3ccccc23)CC1,-13%,17%[46.1 µM],-23%,?,i,-11%
Cc1ccc(N(CC(=O)NCc2ccc(F)cc2)C(=O)CCC(=O)Nc2ccccn2)cc1C,1.4µM*,?,-17%,?,-26%,-21%
COc1cc2c(cc1OC)[C@@H]1O[C@](c3ccsc3)(C2)Oc2cc(C)n(Cc3ccccc3)c(=O)c21,nt,-14%[14.2 µM],nt,nt,nt,nt
COc1cc(/C=C/C(=O)c2ccccc2O)cc(OC)c1OC,nt,nt,32µM*,14%,3%,-11%
CC(=O)/C(C#N)=C1\NC(=O)C(Cc2ccccc2)S1 (centres undefined),?,2.5µM*,60%,-5%,?,119%
COc1ccc(C(=O)/C=C/C(=O)N(CC(=O)NC2CCCCC2)Cc2cccs2)c(O)c1,nt,nt,6.3µM*,-16%,nt,nt
Cn1c(N)c(C(=O)CSc2nn(-c3ccc(F)cc3)c(=S)s2)c(=O)n(C)c1=O,nt,nt,16µM*,7.1µM*,nt,nt
Cc1nc2c(o1)CCc1ccccc1[C@H]2O,nt,11%,nt,nt,nt,nt
O=C(CCn1c(=O)c2sccc2n(Cc2cccc(F)c2)c1=O)NCc1ccc2c(c1)OCO2,-1%[46.1 µM],5%[46.1 µM],-9%,nt,-22%,-19%
CCc1c(C2(O)CCCCC2)[nH]c2ccc(C(F)(F)F)cc12,nt,nt,40µM*,?,-28%,?
COc1ccc(C2=Nc3ccccc3NC(=O)C2N(Cc2ccc(F)cc2)C(=O)c2ccco2)cc1 (centres undefined),nt,nt,22%,nt,6%,5%
Cc1nc(NCc2cccnc2)c2c3c(sc2n1)CCCC3,-25%[46.1 µM],?,-15%,7.1µM*,-12%,-9%
Cc1cccc(C)c1OCc1cc(C(=O)N2CCN(c3ccccc3)CC2C)no1 (centres undefined),?,13µM*,-11%,nt,i,-13%
CC(C)(C)c1ccc2c(c1)OC(C(=O)N/N=C\c1ccncc1)CO2 (centres undefined),1%,-3%[14.2 µM],?,-4%,?,-9%
Cc1ccc(NCc2cccn2-c2nnc(N3CCC(C(=O)NCCc4ccc(Cl)cc4)CC3)s2)cc1,nt,2%[46.1 µM],0%,nt,?,?
CC(=O)Nc1ccc(N2C(C(C)=O)=NN(c3ccccc3)C2c2cccs2)cc1 (centres undefined),?,?,-10%,2%,nt,nt
CCCCn1c(O)c(C(CC)=Nc2ccc3c(c2)CCC3)c(=O)[nH]c1=O,1.3µM*,-14%,-8%,-13%,nt,nt
